Drawing on the supplement of paper PMC6555819, this text covers PBM binding z-score for 17 sequences.

Assay in all cases: PBM binding z-score (relative to random genomic background probes); higher = stronger binding; sequences stand for … in GC…GCGATTGACAGCGTAGAATGAAGG
The subject of assay [1] is RARb homodimer (NR concentration 270 nM). An outline of the steps: (§1)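 Custom Agilent 4×180K protein-binding microarrays carried double-stranded probes. Their 34-nt variable regions held direct-repeat seeds, single-nucleotide variants, half-site ablations and random human genomic background sequences. Arrays were incubated 1 h with ligand-free nuclear receptor dimers in PBS pH 7.4, 2% milk, 0.02% Triton X-100, 1 mM DTT, 0.2 mg/mL BSA and 0.4 mg/ml salmon testes DNA. Antibodies against each partner (one per run) detected binding, and scanned fluorescence was regression-normalized. Binding z-scores use random background probes as reference.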

Assay [2] concerns RARg:RXRa (NR concentration 270 nM, RXRa partner concentration 90 nM). A digest of the protocol:
as §1

Assay [3] relates to RARg homodimer (NR concentration 270 nM). A digest of the protocol:
as §1

For assay [4], the system named is RXRa DBDmut IVT, anti-RXR (DBD mutation: RXRa K156A/R161A, NR concentration 90 nM). An outline of the steps:
as §1

Assay [5] concerns RXRa homodimer (NR concentration 180 nM). A digest of the protocol:
as §1

Assay [6] has as its system THRa:RXRa (NR concentration 90 nM, RXRa partner concentration 90 nM). A digest of the protocol:
as §1

Assay [7] relates to THRa homodimer (NR concentration 90 nM). A digest of the protocol: as §1
In assay [8] the test system is VDR homodimer (NR concentration 270 nM). A digest of the protocol: as §1

In the case of TCTTGTAGATCAATAGAGGTTAAGGAAGTGCGCT, the PBM binding z-score in assay [1] was determined as 1.1; in assay [2], 0.898; in assay [3] it was 0.454; in assay [4], 0.775; in assay [5] it was 1.61; in assay [6], 2.38. For the same sequence, the PBM binding z-score was -0.179 in assay [7] and 0.208 in assay [8].

As for CCTACTGGGCCACGAAGGGTCATTGATTCAGTGA, the PBM binding z-score was 3.41 in assay [1]; 2.96 in assay [2]; 2.73 in assay [3]; -0.323 in assay [4]; 2.86 in assay [5]; 3 in assay [6]. In addition, the PBM binding z-score in assay [7] was -0.121; in assay [8] it was 1.53.

As to ACTAGCAGGCCAAGGGTAACTCAAGATTAGTCCG, the PBM binding z-score was 0.76 in assay [1]; 0.469 in assay [2]; 0.734 in assay [3]; -0.0114 in assay [4]; 0.59 in assay [5]; 0.54 in assay [6]. The PBM binding z-score in assay [7] was -0.321; in assay [8], -0.349.

As to CCTATTAGTTCACCATAAGGGCAACCGAAGCTCG, the PBM binding z-score in assay [1] worked out at 3.48; in assay [2], 4.31; in assay [3] it was 2.61; in assay [4] it was 2.82; in assay [5] it was 1.69; in assay [6], 3.37. Further, the PBM binding z-score in assay [7] turned out to be 1.73; in assay [8], 2.41.

As for ACAGACAGGTGAGTCAAGGTAACTCAGCTGGACG, the PBM binding z-score in assay [1] is 0.0236; in assay [2], 0.322; in assay [3], 0.586; in assay [4] it was -0.585; in assay [5], 0.518; in assay [6], 3.73. The figures for the PBM binding z-score in assay [7] and in assay [8] were 0.299 and -0.203, respectively.

On to CGTCCAAGGTCAGTAGGTCAGTGAAAGCGACGTG, for which the PBM binding z-score was found to be 4.74 in assay [1]; 5.95 in assay [2]; 6.1 in assay [3]; 2.72 in assay [4]; 4.05 in assay [5]; 3.35 in assay [6]. Moreover, the PBM binding z-score was found to be 1.74 in assay [7] and 1.94 in assay [8].

With AGTCAAAGTTCACTAGGAAACGTAAGATTCAGCT, the PBM binding z-score was determined as 3.48 in assay [1]; 4.86 in assay [2]; 5.62 in assay [3]; 3.98 in assay [4]; 3.71 in assay [5]; 1.3 in assay [6]. Further, the PBM binding z-score was -0.55 in assay [7] and 3.64 in assay [8].

Consider AAGACAGGGTCATCGTAGGCCAGAGTACGCACAG, for which the PBM binding z-score in assay [1] was 3.6; in assay [2] it was 5.67; in assay [3] it was 5.54; in assay [4] it was 3.14; in assay [5], 6.69; in assay [6], 4.37. Further, the PBM binding z-score in assay [7] came to 1.12; in assay [8] it was 3.34.

On to CAAACTAGGTCAAAAGTCAAAGTCGAGCCAACCA, for which the PBM binding z-score came out at 2.64 in assay [1]; 4.67 in assay [2]; 4.23 in assay [3]; 1.61 in assay [4]; 5.2 in assay [5]; 2.55 in assay [6]. In addition, the PBM binding z-score is 0.407 in assay [7] and 0.387 in assay [8].

As for CCTAGCAGGCCAATCTGGGTAACTCAAGGCTTGA, the PBM binding z-score in assay [1] was -0.251; in assay [2] it was -0.429; in assay [3], -0.124; in assay [4], 0.0487; in assay [5], -0.515; in assay [6], 1.86. Also, the PBM binding z-score was -0.653 in assay [7] and -0.997 in assay [8].

On to GCGACTGGGGCAAAGCAGGGTACCATAAGGTTGG, for which the PBM binding z-score was 0.665 in assay [1]; 0.296 in assay [2]; 0.341 in assay [3]; -0.678 in assay [4]; 0.287 in assay [5]; 1.61 in assay [6]. Moreover, the results for the PBM binding z-score in assay [7] and in assay [8] were -0.383 and -0.139, respectively.

Consider TGAATGAGGTTAATGATCAGGGAACGTGGCGTCG, for which the PBM binding z-score was 0.436 in assay [1]; 1.4 in assay [2]; 1.07 in assay [3]; 0.589 in assay [4]; 1.67 in assay [5]; 1.97 in assay [6]. In addition, the PBM binding z-score in assay [7] amounted to 0.6; in assay [8], 0.544.

On to TCGAGTAGGTTACCAATGGGGCTTTCAGCTTTCT, for which the PBM binding z-score in assay [1] was 0.0343; in assay [2], 0.0207; in assay [3], 0.23; in assay [4] it was 0.35; in assay [5], 0.16; in assay [6], -0.122. The PBM binding z-score in assay [7] was -0.536; in assay [8], -0.784.

With TCTATTAGTTGCTTAGGGCAACCGAAACAGCGGA, the PBM binding z-score stood at 0.716 in assay [1]; 0.433 in assay [2]; 0.547 in assay [3]; 1.23 in assay [4]; 0.549 in assay [5]; 0.996 in assay [6]. In addition, the values for the PBM binding z-score in assay [7] and in assay [8] were 0.379 and 0.236, respectively.

As for GGAACGAGGGCATTCGAGTTGATACCATGGCGAT, the PBM binding z-score in assay [1] came to 0.873; in assay [2], 1.26; in assay [3], 1.46; in assay [4], 3.31; in assay [5], 0.823; in assay [6], 3.34. Also, the values for the PBM binding z-score in assay [7] and in assay [8] were -0.337 and 3.45, respectively.

As to AGAATGAGGTTATACATAGATCAGGGAAGAAAGT, the PBM binding z-score in assay [1] stood at 0.905; in assay [2] it was 2.03; in assay [3], 1.38; in assay [4], 1.27; in assay [5], 2.42; in assay [6] it was 2.19. Further, the PBM binding z-score was 0.855 in assay [7] and 1.24 in assay [8].

Turning to AGTCAAAGTACACTAGGTAACGTAAGATTCAGCT, the PBM binding z-score in assay [1] was determined as 0.288; in assay [2], 0.245; in assay [3] it was 0.909; in assay [4] it was 1.11; in assay [5], 0.318; in assay [6] it was 0.479. The PBM binding z-score in assay [7] was -0.0974; in assay [8], 0.127.
